Sampled rows, rich in hits. Any-hit rate of the full collection: about 12%.
Shiga toxin inh – inhibitors of Shiga toxin in Vero cells. hit rate 9.2% among 290,000. inhibition, % at 38.7 µM. AID 2315. Vero cells, Shiga toxin protein synthesis inhibition reporter; in the data active = inhibition mostly above about 28%, no sharp cut-off; inactive = mostly below about 43%; note: 0% is about no effect
SARS PLP yeast – blocks SARS-CoV papain-like protease in a yeast assay | S. cerevisiae expressing SARS-CoV PLpro, growth rescue | Potency, µM (titrated, usually from 32.9 µM), for inactives: at the top dose activity, positive = growth rescue, hits mostly activators | hit rate 0.19% among 330,000 | AID 485353; note: potency is the fitted concentration of half-maximal effect; 0% is about no effect; nearly all actives have a fitted effect of over 55% in size
NS1 function inh – influenza NS1 inhibition; hit rate 0.4% among 270,000; Potency, µM (doses to about 46.1 µM), for inactives: top-dose activity, positive = more growth; note: potency is the fitted concentration of half-maximal effect; actives are rising curves; nearly all actives have a fitted effect of over 50% in size
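A cell-based growth assay was used: compounds that relieve NS1-induced slow growth of budding yeast raise OD600. Assay medium was yeast nitrogen base with ammonium sulphate and -URA supplement, pH 6.0, with 2% galactose.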
CHX counter – counter-screen for Shiga toxin inhibitors: cycloheximide protein synthesis inhibition; hit rate 12% among 300,000; cell reporter, cycloheximide protein synthesis inhibition counterscreen; AID 2314; max response, %; in the data active = max response mostly above about 13%, no sharp cut-off; inactive = mostly below about 14%; note: read at 38.3 µM for the half of the compounds with a filed dose; 0% is about no effect
The depositor's hits bear a star; i = inactive; ? = inconclusive; · = no result shown; + = active, no number; [ ] = remark or other dose. Unless noted, calls come from the whole dose curve.

SMILES	Shiga toxin inh	SARS PLP yeast	NS1 function inh	CHX counter
C/C(=N\NC(=O)c1c(Cl)cnn1C)c1ccc(NC(=O)c2ccc(Br)o2)cc1	57*	?	-6%	40*
Cc1cc(C)cc(N(CC(=O)NCc2ccco2)S(=O)(=O)c2ccccc2)c1	48*	0%	-12%	9
COCCCC1CCN(Cc2nc(-c3ccccc3)no2)CC1	76*	-1%	-5%	23*
CSCc1ccc(C(=O)NC(C)c2ccc(-n3ccnc3)cc2)cc1 (stereo unspecified)	16	4%	-5%	18*
COc1ccc(NC(=O)Nc2nnc(C(C)(C)C)s2)cc1	49*	0%	2%	23*
COc1ccc(N=Cc2[nH]c3ccccc3c2O)cc1	42*	2%	·	31*
CCC(C(=O)NCCCN1CCN(C)CC1)n1nc(C)n2c(cc3occc32)c1=O (stereo unspecified)	12	-2%	5%	-1
N/C(Cc1ccc(Cl)cc1)=N\OC(=O)c1ccc2ccccc2c1	5	-23%	-60%	9
Cc1ccc2[nH]c(C(=O)Nc3ccc(F)cc3)cc2c1	·	1%	-2%	22*
Cc1nnc(SCc2nnc(-c3cccs3)o2)n1Cc1ccccc1	-22	4%	·	4
NC(=O)c1ccc(F)cc1	-6	1%	-3%	-3
O=C(Cc1ccc(NS(=O)(=O)c2ccc(F)cc2)cc1)NCc1cccnc1	-8	-3%	2%	-6
Cc1ccc(Nc2ccc([N+](=O)[O-])cn2)cc1Cl	46*	-5%	-23%	27*
COc1cccc(C(=O)Nc2nnc(-c3ccc(Cl)cc3)o2)c1	-3	-10%	-88%	-5
CC(=O)N1N=C(c2cccc(Cl)c2)OC1c1cccc([N+](=O)[O-])c1 (stereo unspecified)	-8	-51%	-16%	-3
O=C(CSc1nccn1Cc1ccccc1)Nc1nccs1	+	2%	3%	37*
C[C@H](C(=O)CC(=O)OC(C)(C)C)[C@H](O)c1ccccc1	-1	0%	-10%	9
Cc1ccc(-c2nc(C#N)c(N3CCCCC3)o2)cc1	22	4%	-9%	2
Cc1cc(C)c2nc(N3CCCC(C(=O)NCCN4CCOCC4)C3)sc2c1 (stereo unspecified)	46*	8%	-14%	36*
CCn1nnnc1SCC(=O)Nc1nc2ccccc2s1	10	0%	-2%	21*
COc1ccc(N/C(C)=C/C(=O)c2ccccc2)cc1	164*	2%	-11%	64*
COc1cc(/C=N/NC(=S)Nc2cccnc2)cc(OC)c1OC	11	1%	17%	14
CCOC(=O)[C@@H](C)N(Cc1ccc(OC)cc1)S(=O)(=O)N(Cc1ccccc1)[C@H](C(=O)OC)C(C)C	·	-5%	·	·
Cn1cc(C(=O)c2ccccc2)cc1-c1nc2ccccc2n1C	31	-17%	-92%	13*
Cc1ccc2c(C)c(C(=O)N3CCC(O)(c4ccccc4)CC3)oc2c1C	-4	-9%	-74%	-2
SMILES	Shiga toxin inh	SARS PLP yeast	NS1 function inh	CHX counter
NC(=O)COC(=O)c1ccc(C(=O)C(=O)c2ccccc2)cc1	-28	1%	·	-2
CC(=O)Nc1cccc(C(=O)OCCCOc2ccc(F)cc2)c1	58*	-17%	-83%	32*
O=C(/C=C/c1ccc(Cl)c(Cl)c1)NCCCn1ccnc1	51*	1%	6%	25*
c1ccc2c(c1)Nc1ccncc1S2	-2	-3%	5%	16
Cc1ccc(-c2onc3ccc(C=O)cc23)cc1	99*	-7%	-52%	59*
N#C/C(=C(/O)C(Cl)(Cl)Cl)c1nc2ccccc2[nH]1	18	-2%	-2%	13*
C/C(=N\Nc1nc2ccccc2[nH]1)c1ccccn1	107*	-11%	-138%	28*
COc1cccc2cc(C(=O)Nc3cc(C)cc(C)c3)/c(=N/NS(=O)(=O)c3ccccc3)oc12	15	2%	10%	9
COc1ccc(S(=O)(=O)N2CCN(CC(=O)Nc3sccc3C(N)=O)CC2)cc1OC	·	-2%	·	·
O=C(/C=C/c1ccc(Cl)c(Cl)c1)NCc1ccco1	+	-44%	-37%	11
c1ccc(-c2noc(CSc3nnnn3C3CCCCC3)n2)cc1	46	1%	-56%	28*
O=C(/C=C/c1cccs1)Nc1ccc(S(=O)(=O)Nc2ncccn2)cc1	-8	1%	-2%	1
Cc1ccc(OCc2cc(C(=O)N3CCC(Oc4cccnc4)CC3)no2)cc1C	25	-13%	-17%	20
O=C(Nc1nnc(-c2ccccc2Cl)s1)c1ccccc1F	-1	1%	-12%	-2
CC(=O)Nc1c(C(=O)Nc2ccc3c(c2)OCO3)oc2ccccc12	114*	-3%	-3%	42*
CCOc1cccc(OCCOCCN(C)Cc2ccccc2)c1	-7	-1%	-3%	-1
NC(=O)CC1C(=O)N(c2ccccc2)C(=S)N1NC(=O)c1ccccc1 (stereo unspecified)	32	2%	3%	27*
CCn1c(COc2cccc(C)c2)nc2ccccc21	15	3%	1%	21*
c1ccc(-c2nnc(CSc3ccc4c(c3)OCCO4)o2)cc1	29*	-2%	·	19*
COc1ccc(C(=O)N/N=C(\C)CC(=O)Nc2cccc(C(F)(F)F)c2)cc1	81*	-3%	-2%	39*
O=C(C1CCCCC1)N1CCCC(c2nc(-c3ccc(F)cc3)no2)C1 (stereo unspecified)	4	-6%	-3%	-2
CC1(C)CC(=O)C2=C(C1)O[C@@]1(CCCCN3C(=O)c4ccccc4C3=O)Cc3ccccc3C2O1	i	1%[6.58 µM]	-8%	9
Cn1c(-c2nonc2N)nc2ccccc21	-4	10%	20%	0
O=C(Cn1ncc(N2CCCC2)c(Cl)c1=O)c1ccc(Cl)cc1	90*	-1%	-1%	38*
Cc1ccc(C)c(SCC(=O)OCC(=O)NCCNC(=O)COC(=O)CSc2cc(C)ccc2C)c1	·	-4%	·	·
SMILES	Shiga toxin inh	SARS PLP yeast	NS1 function inh	CHX counter
CN(C)C(CNC(=O)c1ccc(Cl)c(S(=O)(=O)N2CCCCCC2)c1)c1ccccc1 (stereo unspecified)	·	-2%	·	·
CC(C)C(=O)NC(=S)N1CCc2ccccc21	9	26%	6%	-2
CCc1c(C)sc(NC(=O)CN2CCN(C(=O)c3ccco3)CC2)c1C(=O)OC	37	-11%	-75%	16*
COc1ccc(N=CC2=C(O)c3ccccc3C2=O)cc1	107*	-8%	-3%	24*
CN(C)c1cccc(C(=O)NCCCn2ccc3ccccc32)c1	36	-9%	-3%	2
O=C(NCc1cccnc1)NC1CC(=O)N(c2ccc3c(c2)OCCO3)C1 (stereo unspecified)	-4	0%	·	-2
COc1ccc(S(=O)(=O)NCCSC(C)(C)C)c(Cl)c1Cl	13	-16%	-57%	2
COc1cc(/C=N/NC(=O)c2nc(C)cc(C)n2)ccc1O	48	3%	3%	17*
NS(=O)(=O)c1ccc(NS(=O)(=O)c2ccc(NC(=O)C3CC3)cc2)cc1	-17	-3%	13%	1
O=[N+]([O-])c1cccc(CN2CC=C(c3ccc(F)cc3)CC2)c1	-4	-3%	-17%	1
O=C(COc1ccc2ccccc2c1Br)N1CCCC1	35	-8%	-14%	42*
N#Cc1c(NC(=O)c2ccc([N+](=O)[O-])o2)sc2c1CCC2	97*	-15%	-76%	28*
Cc1cc(C(=O)CN2C(=O)NC3(CCCCC3)C2=O)c(C)n1Cc1ccco1	89*	0%	·	41*
